# From PubChem BioAssay
# Bead autofluor: counter-screen for toxin protease inhibitors: compound fluorescence; 3.1% of 360,000 active; compound autofluorescence counterscreen, microsphere flow cytometry; hits give high values; fluorescence intensity (test concentration not listed); in the data active = fluorescence intensity above about 16000; inconclusive = no clear call, values can overlap the other calls
# Anthrax LF prot: Bacillus anthracis LF protease inhibitors, primary screen, biochemical, multiplex microsphere, MLPCN library; 0.12% of 360,000 active; inhibition, % at 10 µM; Lethal factor (Bacillus anthracis), P15917; AID 588501, 2011; multiplex microsphere protease cleavage assay; note: plate controls were buffer without enzyme for full effect and enzyme alone for no effect
# BoNT A protease: BoNT/A light chain protease inhibitors, primary screen, biochemical, flow cytometry, MLPCN library; Botulinum neurotoxin type A light chain protease (Clostridium botulinum A str. ATCC 3502); multiplex microsphere protease substrate cleavage; inhibition, % at 10 µM; 0.17% of 360,000 active; AID 588499, 2011; note: plate controls were buffer without enzyme for full effect and enzyme alone for no effect
# BJeLR viability: MLPCN primary cell-based screen for lethality selective to Ras in HRASV12 cells | BJeLR (HRASV12) viability, CellTiter-Glo ATP luminescence, 48 h | inhibition, % (test concentration not listed) | 0.17% of 300,000 active | AID 1554, 2009; in the data active = inhibition above about 50%; inconclusive = no clear call, values can overlap the other calls
# BoNT F protease: BoNT/F light chain protease inhibitors, primary screen, biochemical, flow cytometry, MLPCN library; Botulinum neurotoxin type F light chain protease (Clostridium botulinum); inhibition, % at 10 µM; Multiplex microsphere protease cleavage assay; AID 588497, 2011; 0.22% of 360,000 active; in the data active = inhibition above about 35%, passing the limit was not always enough; inconclusive = no clear call, values can overlap the other calls; note: plate controls were buffer without enzyme for full effect and enzyme alone for no effect
# Numbers without * were called inactive; ? = inconclusive; . = not tested or not shown. An excerpt weighted towards active compounds, which were near 3.5% of everything screened. Cut-off read from the data, not from the text of the source, unless noted: active = inhibition above about 30%; inconclusive = no clear call, values can overlap the other calls; inactive = below that.
SMILES,Bead autofluor,Anthrax LF prot,BoNT A protease,BJeLR viability,BoNT F protease
COc1ccc(C(N)c2csc(Nc3ccc(S(C)(=O)=O)cc3)n2)cc1 (stereo not drawn),3402,-5,0,.,-2
O=C(NCCc1ccccc1)C1CCCN(C(=O)NC2CCCCC2)C1 (stereo not drawn),22227*,-4,?,1,1
CN1CCN(c2ncnc3c2ncn3[C@H]2CN(Cc3ccco3)C[C@@H](CO)O2)CC1,3732,1,1,.,4
CC(C)(C)CNC(=O)c1cccc2c1C(=O)c1ccc(N3CCCC3)cc1S2(=O)=O,4481,5,4,.,0
CCCN(CCC)S(=O)(=O)c1ccc(NC(=O)COc2ccccc2)cc1,16179*,2,?,-9,-1
COC(=O)Cc1c[nH]c2cccc(OCC(O)CN(Cc3ccc([N+](=O)[O-])cc3)C(C)(C)C)c12 (stereo not drawn),24016*,-6,-3,9,-9
O=C(COc1ccccc1F)c1ccc(O)cc1O,20781*,-5,4,11,6
O=C(CCn1nnc2ccccc21)Nc1nnc(COc2ccccc2F)s1,3701,0,1,-10,8
Cc1cc(=O)[nH]c(SCC(=O)N2CCc3ccccc3C2)n1,20691*,0,0,-17,0
COC(=O)[C@]12CCCCC=C1N(Cc1ccco1)C(=O)[C@H](CC(=O)NCc1ccc(C)o1)C2,6093,-14,-1,.,-7
CCOC(=O)CCP(=O)(O)C(C)(O)c1ccccc1 (stereo not drawn),18987*,1,2,1,0
COc1ccc(/C=C2\SC(=S)N(CC(=O)Nc3nnc(C)s3)C2=O)cc1,4639,-12,-1,-4,0
CCc1nc2ccc(C(=O)NCc3ccccc3OC)cn2c1N(CC)CCOC,3048,-4,0,.,0
CC(C)CCn1c(N)c(C(=O)NCc2cccs2)c2nc3ccccc3nc21,10773,13,28,7,7
Cc1ccc(Cn2c(CN3CCOCC3)nc3c2c(=O)[nH]c(=O)n3C)cc1,22053*,-2,4,6,2
O=C1NC[C@@H](CCCCN2C[C@H](Cc3ccc(O)cc3)N(CCc3ccccc3)C(=O)C2=O)N(CC2CCCCC2)C1=O,5724,-1,0,.,7
O=C1CC(=O)N(CCc2ccccc2)C(=O)N1CCc1ccccc1,22637*,-2,2,-3,-3
COc1cccc(-n2nnc3c(=O)n(Cc4ccc(C)cc4)cnc32)c1,10755,-4,0,2,1
CC(C)(C)c1nnc(NC(=O)C2CCN(C(=O)c3ccco3)CC2)s1,4322,-4,-3,-5,-2
CCOC(=O)c1ccc(N2C(=O)CC(Sc3ncccn3)C2=O)cc1 (stereo not drawn),3427,-4,1,-19,?
O=C(NC1CC1)c1cccc2c1C(=O)c1ccc(N3CCC(Cc4ccccc4)CC3)cc1S2(=O)=O,4605,16,11,.,16
COc1ccc(N(CC(=O)NCCSc2ccccc2)S(=O)(=O)c2ccccc2)c(OC)c1,3735,-9,0,.,8
C#CCN(C[C@@H]1[C@@H](OC(=O)NCc2ccccc2)[C@@H](OC(=O)NCc2ccccc2)CN(C(=O)OC(C)C)N1C(=O)OC(C)C)S(=O)(=O)c1ccc(C)cc1,3391,-3,0,.,2
O=C(NC(Cc1ccc(O)cc1)C(=O)N=Nc1c(O)[nH]c2ccccc12)c1ccccc1 (stereo not drawn),4345,-7,0,.,-5
CCCCNC(=O)C1(C)CCCCN1C(=O)c1ccc2sccc2c1 (stereo not drawn),3912,-3,0,.,-5
SMILES,Bead autofluor,Anthrax LF prot,BoNT A protease,BJeLR viability,BoNT F protease
Cc1ccc(/C(O)=C2/C(=O)C(=O)N(c3ccccn3)C2c2cccc([N+](=O)[O-])c2)cc1 (stereo not drawn),2908,7,2,-4,-9
CCCCCn1c(CN(C)Cc2ccccc2)nc2c1c(=O)n(C)c(=O)n2C,23164*,-5,-1,-4,-2
COC(=O)CCCn1cc(CN2CC(N3CCN(CCN(C)C)CC3)CS2(=O)=O)nn1 (stereo not drawn),4550,-1,-1,.,0
CCC(=O)Nc1ccccc1C(=O)OCC(=O)c1ccc2ccccc2c1,23453*,-4,-1,3,-1
CCCCC(O)(CCN1CCOCC1)c1ccc(Cl)cc1 (stereo not drawn),21851*,-8,3,4,3
CCCCN1C(=O)/C(=C2\SC(N3CCCCC3)=NC2=O)c2ccccc21,23186*,-6,?,6,-3
CC(C)(C)C(=O)Nc1ccccc1C(=O)N1CCCC1,3805,-4,0,2,-3
COC(=O)c1[nH]c2ccc(C)cc2c1NC(=O)CCN1CCN(Cc2ccc3c(c2)OCO3)CC1,22086*,-4,0,-1,0
COc1ccc2cc(CN(Cc3cccs3)Cc3nnnn3Cc3ccccc3)c(=O)[nH]c2c1,24337*,-2,-1,-1,-3
S=C(NCCCCN(Cc1ccc(Cl)cc1)c1ccc(Br)cn1)NCCCc1cnc[nH]1,3860,-6,0,.,-20
COCCn1c(=S)[nH]c2cc(C(=O)NC3CCCCCC3)ccc2c1=O,3556,2,0,.,1
CC(C)(C)c1ccccc1NC(=O)c1cccnc1,16565*,0,?,3,-3
COc1ccccc1S(=O)(=O)Cc1ccc(C(=O)NCCN2CCCC2)o1,22371*,0,-1,3,-3
Cc1ccc(CC(NC(=O)c2ccccc2)C(=O)NCC(=O)O)cc1 (stereo not drawn),22985*,-1,2,-11,4
CC(C)OCCCNC(=O)c1ccc(CS(=O)(=O)Cc2ccccc2F)o1,20731*,-2,0,3,0
CCCCNC(=O)CCCn1c(=S)[nH]c2cc3c(cc2c1=O)OCO3,20235*,-3,?,-1,-3
CC(=O)/C(=C/N(C)C)Sc1ccc(C)cc1,2197,-4,0,-11,4
COc1ccc(CN(C(=O)Cc2c[nH]c3ccccc23)C(C(=O)NC2CCCCC2)c2ccc(C)o2)cc1 (stereo not drawn),27158*,-6,-6,2,-9
O=C(COc1ccc(S(=O)(=O)N2CCOCC2)cc1)NCCc1ccc(Cl)cc1,3819,13,2,.,6
COc1ccc(-c2c(NC(C)=O)n(C)c3ccccc3c2=O)cc1,16417*,-14,?,7,17
CC(C)(C)c1nnc(N/N=C/c2ccccc2O)n(N)c1=O,10982,-3,-3,62*,-9
CC(Oc1ccc(Cl)cc1Cl)C(=O)NC1CCSC1=O (stereo not drawn),22259*,-4,-1,-4,-2
CSc1ccccc1NC(=O)C1CC(c2ccccc2Cl)=NO1 (stereo not drawn),3633,-7,-2,-16,1
O=C(Nc1cccc(C(F)(F)F)c1)N1CCC(c2nc(-c3ccc(F)cc3)no2)CC1,20249*,-3,2,-12,-3
C=C(C)CSc1nnc([C@@H](NC(=O)OC(C)(C)C)C(C)CC)o1 (stereo partly drawn),20796*,-1,?,-3,5
